# Assay outcomes: PubChem, several laboratories
# A selection: hits, their analogues and other compounds. The true share with any hit is near 2.1%.
# bovine MsrA act: activators of bovine methionine sulfoxide reductase A; actives 0.3% (n = 360,000); purified bovine MsrA, absorbance read-out; activation, % at 10.6 µM; in the data active means activation above about 7.5%;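 further: 0% = vehicle and 100% = reference activator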
# SMARCA2 act: activators of SMARCA2 function | MG213 cells, MMTV-luciferase reporter, dexamethasone, overnight | activation, % at 9.1 µM | actives 1% (n = 370,000); in the data active means activation above about 7.8%;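 further: 0% = vehicle wells and 100% = reference activator wells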
# MsrA inhibitor: inhibits bovine methionine sulfoxide reductase A. purified bovine MsrA, absorbance read-out. actives 0.75% (n = 360,000). inhibition, % at 15.5 µM; in the data active means inhibition above about 4.5%;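 further: 0% = vehicle wells with enzyme and 100% = reference inhibitor wells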
# ABCB6 inh 2: human ABCB6 transporter inhibition; Q9NP58; K562-ABCB6 porphyrin accumulation, flow cytometry, 1 h; hits give low values; fluorescence ratio to DMSO, % at 10 µM; actives 0.19% (n = 360,000); AID 602162;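 active means fluorescence ratio to DMSO below 75%, the collection mean minus 3 SD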;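 further: signal is porphyrin accumulated inside mitochondria; 100% equals median channel fluorescence of DMSO control wells; lower ratio means ABCB6 inhibition with less porphyrin fluorescence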
# MsrA activ conf: bovine methionine sulfoxide reductase A activation confirmed. shares compounds with bovine MsrA act. purified bovine MsrA, absorbance read-out. activation, % at 10.6 µM. actives 12% (n = 1,000). AID 602270; in the data active means activation above about 4%;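 further: enzyme coupled to thioredoxin and thioredoxin reductase with NADPH; 0% = vehicle wells and 100% = reference activator wells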
# Numbers without * were called inactive; . = no result given.
SMILES,bovine MsrA act,SMARCA2 act,MsrA inhibitor,ABCB6 inh 2,MsrA activ conf
O=C(COC(=O)c1cc(F)cc(F)c1)Nc1cccnc1Cl,9.1*,4.2,-0.9,95.0,-3.5
CC1(C)CC(=O)C(C(N)=NC(=O)c2ccc([N+](=O)[O-])cc2)=C(O)C1,17.0*,-0.9,-0.8,100.0,-1.4
Cc1cccc(N=C2NC(=O)c3cc([N+](=O)[O-])ccc32)c1,7.8*,1.3,-0.9,101.0,3.5
COc1ccc(-c2nnc(SCC(=O)NC(=O)NCc3ccccc3)o2)cc1,9.7*,1.2,0.3,106.0,-1.1
S=c1nc(-c2ccco2)[nH][nH]1,8.2*,3.7,-0.2,97.0,1.5
O=C(CSc1nc2cc(Cl)ccc2s1)c1cc2ccccc2o1,9.9*,-3.4,2.1,107.0,-1.9
COc1ccc(/C(O)=C2/C(=O)C(=O)N(CCN(C)C)C2c2ccccc2)cc1Cl (centres undefined),0.9,-0.6,3.1,102.0,.
Cc1ccc(NC(=O)C(C)c2ccc([N+](=O)[O-])cc2)cc1Cl (centres undefined),20.2*,-2.8,-1.0,103.0,0.0
C=CCc1cccc(C=NNC(=O)c2ccco2)c1O,.,-5.2,.,.,.
CN(C)c1ccc(C(=O)OCC(=O)N2CCCCCC2)cc1,-5.4,6.2,3.0,102.0,.
CC(C)CN1C(=O)[C@]2(CC(=O)N(C)C2c2ccccc2)c2cc(-n3cc(CCc4ccccc4)nn3)ccc21 (some centres undefined),.,-3.3,.,.,.
Cc1[nH]c(C)c2c(=O)n(Cc3ccc(Cl)cc3)ncc12,14.2*,0.0,0.1,100.0,-0.6
Cc1ccc(C2=CC(=O)C[C@H](c3ccc4c(c3)OCO4)C2)cc1,-5.0,1.5,-0.9,95.0,.
COc1ccc(Cn2nnnc2C(c2cccs2)N2CCOCC2)cc1 (centres undefined),7.8*,0.3,0.0,94.0,-1.0
Cc1ccc(C)c(N2CCN(S(=O)(=O)c3c(C(=O)N4CCCCC4)c(C)n(C)c3C)CC2)c1,8.2*,-2.9,0.8,103.0,-1.9
Cc1ccc(NC(=S)N/N=C/c2ccc([N+](=O)[O-])s2)cc1,9.2*,-0.7,1.1,127.0,1.9
O=C(C1CCN(S(=O)(=O)N2CCOCC2)CC1)N1CCN(c2ccccc2)CC1,10.2*,-1.2,0.0,107.0,-1.7
C/C(=N/NC(=O)CSc1nnc(-c2ccccc2)n1-c1ccc(Cl)cc1)c1cccc(O)c1,.,-0.9,.,.,.
CC12CN(C(=O)c3ccccc3)C3(C#N)CC1CCC23C (centres undefined),13.5*,-1.1,-0.6,100.0,-0.3
Cc1cc(NC(=O)c2cc(S(=O)(=O)N3CCCCC3)ccc2C)no1,-0.2,1.2,-1.1,107.0,.
CC1CC(C(F)(F)F)n2ncnc2N1 (centres undefined),9.2*,-2.5,0.4,84.0,1.2
CN(Cc1ccccc1)C(=O)c1cccc(NC(=O)C2CCCN(C(=O)OC(C)(C)C)C2)c1 (centres undefined),7.7*,-0.9,-0.9,95.0,-2.3
Cn1nc(N)nc1N1CCN(c2ccc(F)cc2)CC1,8.0*,4.1,-0.6,102.0,-1.2
CN(Cc1ccc(F)cc1)C(=O)c1cccc2c1C(=O)N(Cc1cccnc1)C2,.,-4.9,.,.,.
O=C(NCc1ccccc1Cl)C1CCN(S(=O)(=O)N2CCC3(CC2)OCCO3)CC1,-2.5,4.9,-0.1,95.0,.
SMILES,bovine MsrA act,SMARCA2 act,MsrA inhibitor,ABCB6 inh 2,MsrA activ conf
C=CCN1C(=O)[C@@H](CC(=O)N2CCOCC2)[C@]2(C(=O)OC)CCCCC=C12,.,-1.4,.,.,.
CC(C(=O)N1CCCCC1)n1ncn2cccc2c1=O (centres undefined),19.8*,-2.8,-0.1,110.0,-0.1
CCn1c(SCC(=O)Nc2ccc(C(N)=O)cc2)nc2sc(C)c(C)c2c1=O,.,-2.6,.,.,.
Cn1ncc2c(=O)n(CC(=O)NC34CC5CC(CC(C5)C3)C4)cnc21,9.0*,0.5,-0.3,102.0,-2.0
C=C1c2cc(C)ccc2NC(=O)N1c1ccccc1,-4.4,-0.2,1.9,98.0,.
C[C@@H]1CCN(C2CC2)S(=O)(=O)c2ccc(N3CCC[C@@H]3C)cc2O1,.,-1.6,.,.,.
COc1cccc(-c2nc(CN3CCN(C(=O)c4ccco4)CC3)c(C)o2)c1OC,2.2,-3.2,2.2,95.0,.
N#C/C(=N\Nc1ccccc1)C(=N)N1CCCCC1,-4.5,4.5,3.0,96.0,.
CC1CCN(Cc2nnnn2CCCC(=O)NCCN2CCOCC2)CC1,-4.0,1.1,0.3,94.0,.
O=C(CCc1ccccc1)N[C@H]1[C@@H](OC(=O)c2cnccn2)CCC[C@@]12C(=O)N(Cc1ccccc1)c1ccccc12,.,-2.0,.,.,.
CCC1CCc2sc(C(=O)N(C)CC(=O)Nc3cccc(OC)c3)cc2C1 (centres undefined),10.7*,-2.8,-1.2,98.0,-1.5
CC1(C(=O)NS(=O)(=O)c2cccc(Cl)c2)CCN1C(=O)Cc1ccc(Cl)cc1Cl (centres undefined),-0.8,0.7,-0.5,95.0,.
O=C(c1cncnc1)N1CCC(n2nnc3ncccc32)CC1,.,-3.4,.,.,.
